This is an account of results in PubChem BioAssay (EPA / NIEHS).

The target in assay [1] is Estrogen receptor (Homo sapiens) (UniProt P03372). Kind of assay: ATG_ERa_TRANS: Attagene TRANS-FACTORIAL HepG2 Assay for human Estrogen Receptor alpha (ERa) (AID 2282970). The settings on record: HepG2 Attagene TRANS ERa GAL4 reporter, mRNA. In a few lines:
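Transfected HepG2 cells carrying GAL4-UAS-driven reporter units were dosed for 24 hours. Total RNA was reverse-transcribed, reporter sequences PCR-amplified, FAM-labelled, HpaI-digested and resolved by capillary electrophoresis. Increases over DMSO control defined activity.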

A short description of assay [2]: BSK_3C_Vis: BioMAP Diversity Plus: 3C Assay for Morphology Visualization (AID 2283025; active = hit-call score of the fitted dose curve at least 0.9, where 1 is the maximum; inactive = score below 0.9;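 also: fitted both ways so gain or loss versus DMSO counts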). The settings on record: primary human endothelial cells (HUVEC). In a few lines:
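Light-microscopy visualization of HUVEC cultures at 24 h post-treatment, with DMSO as baseline for bidirectional fitting.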

Read-out in assay [3]: Vascular endothelial growth factor receptor 2 (Homo sapiens) (UniProt P35968)
Kind of assay: BSK_4H_VEGFRII: BioMAP Diversity Plus: 4H Assay for Vascular endothelial growth factor receptor 2 (VEGFR2) Biomarker Activity (AID 2283031; active = hit-call score of the fitted dose curve at least 0.9, where 1 is the maximum; inactive = score below 0.9;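 as to AC50: cell-surface VEGFR2 protein level quantified by ELISA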). As to conditions: primary human endothelial cells (HUVEC); actives raise or lower the signal. In outline:
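VEGFRII levels on human vascular endothelial primary cells were determined by ELISA at 24 hours post-dosing, with gain- or loss-of-signal fitted against DMSO controls.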

Read-out in assay [4]: Transforming growth factor beta 1 (TGFb1), TGFB1 (gene 7040)
Kind of assay: BSK_BE3C_TGFb1: BioMAP Diversity Plus: BE3C Assay for Transforming growth factor beta 1 (TGFb1) Biomarker Activity (AID 2283036; active = hit-call score of the fitted dose curve at least 0.9, where 1 is the maximum; inactive = score below 0.9;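 also: TGF-b1 protein level measured by ELISA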). As to conditions: primary human bronchial epithelial cells; actives raise or lower the signal. In a few lines: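 ELISA readout of TGF-b1 from human lung bronchial epithelial primary cells, taken 24 h post-treatment. Gain or loss of signal fitted relative to DMSO baseline, with parallel SRB staining for overt cytotoxicity.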

Read-out in assay [5]: Transforming growth factor beta 1 (TGFb1), TGFB1 (gene 7040)
The experiment in a line: BSK_KF3CT_TGFb1: BioMAP Diversity Plus: KF3CT Assay for Transforming growth factor beta 1 (TGFb1) Biomarker Activity (AID 2283072; active = hit-call score of the fitted dose curve at least 0.9, where 1 is the maximum; inactive = score below 0.9). As to conditions: primary human keratinocytes with fibroblasts; actives raise or lower the signal. In outline: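 ELISA quantifies TGF-b1 at 24 h post-dose in a primary human skin co-culture of keratinocytes and fibroblasts, with gain or loss judged against DMSO. Parallel SRB total-protein staining flags overt cytotoxicity.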

Assay [6] concerns the target Estrogen receptor beta (Homo sapiens) (UniProt Q92731). The experiment in a line: OT_ER_ERbERb_0480: Odyssey Thera (OT) 8-hour HEK293T Protein-Complementation Assay for Estrogen Receptor-beta/-beta Homodimer (AID 2283357).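 Also: active means signal gain over DMSO baseline.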 In a few lines:
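ER-beta LBD homodimer PCA stably expressed in HEK293T; 8 h compound exposure, then formaldehyde fixation and Draq5 staining. Gain in nuclear/cytoplasmic fluorescence intensity versus DMSO vehicle, read on laser scanning cytometer.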

Assay [7] has the same target. The experiment in a line: OT_ER_ERbERb_1440: Odyssey Thera (OT) 24-hour HEK293T Protein-Complementation Assay for Estrogen Receptor-beta/-beta Homodimer (AID 2283380).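 Also: scored as signal increase over DMSO baseline for both agonists and antagonists.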 In a few lines:
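Fluorescence increase, nuclear for agonists or whole-cell for antagonists, relative to DMSO vehicle, quantified by laser scanning cytometer after fixation and Draq5 staining. Readout from 24 h treatment of HEK293T cells carrying complementation-paired ER beta LBD (aa 310-547).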

In assay [8] the target is Retinoic acid receptor RXR-alpha (Homo sapiens) (UniProt P19793). Kind of assay: OT_NURR1_NURR1RXRa_1440: Odyssey Thera (OT) 24-hour HEK293T Protein Complementation Assay for Nurr1/retinoid X receptor (RXR) (AID 2283386). In outline: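 Gain in fluorescence, fitted relative to DMSO, reflects Nurr1–RXRα association in HEK293T cells after 24 h dosing. Bait and prey are each linked to a reporter-protein fragment that reassembles on interaction.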
Retinoic acid receptor RXR-alpha (Homo sapiens), sequence (P19793 whole entry, looked up, the tested form may be a part): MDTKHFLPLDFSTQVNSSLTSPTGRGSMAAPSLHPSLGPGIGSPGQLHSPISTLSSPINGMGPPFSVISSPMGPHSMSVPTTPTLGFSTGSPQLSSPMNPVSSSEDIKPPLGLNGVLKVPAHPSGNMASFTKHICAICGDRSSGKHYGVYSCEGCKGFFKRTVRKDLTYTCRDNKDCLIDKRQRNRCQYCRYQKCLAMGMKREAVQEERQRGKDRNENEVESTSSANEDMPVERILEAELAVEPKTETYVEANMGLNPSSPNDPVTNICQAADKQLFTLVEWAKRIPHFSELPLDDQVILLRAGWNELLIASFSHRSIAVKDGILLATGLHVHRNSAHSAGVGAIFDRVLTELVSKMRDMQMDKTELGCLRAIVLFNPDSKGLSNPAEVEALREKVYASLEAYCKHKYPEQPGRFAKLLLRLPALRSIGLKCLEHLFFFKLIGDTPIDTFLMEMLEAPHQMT

Assay [9] addresses Peroxisome proliferator-activated receptor gamma (Homo sapiens) (UniProt P37231). Kind of assay: OT_PPARg_PPARgSRC1_1440: Odyssey Thera (OT) 24-hour Protein-Complementation Assay for Peroxisome Proliferator-activated Receptor Gamma/ SRC-1 Co-activator (AID 2283388).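 Also: nuclear to cytoplasmic ratio of reconstituted Venus YFP fluorescence in fixed imaged cells.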 In a few lines: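 Transient HEK293T, YFP fragments 1-158/159-239 (mutant IFP1/IFP2) fused to PPARg/SRC-1; 24 h dosing; fix 4% formaldehyde, Draq5; Opera imaging 488/635 nm; N/C ratio, gain vs DMSO.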

Assay [10] can be described thus: ACEA_AR_agonist_AUC_viability: ACEA Biosciences xCELLigence Real-Time Cell Analysis on Androgen Receptor Agonism for Viability (AID 2283775).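 As to AC50: viability read 80 hours after compound addition.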 In a few lines:
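22Rv1 cells; impedance growth kinetics; 8-pt 1:4 dilutions from 100 uM top final, ≤0.5% DMSO; n = 2; 80 h read; AUC viability, loss-of-signal vs DMSO.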

A short description of assay [11]: BSK_BT_PBMCCytotoxicity: PBMC Cytotoxicity Assessment in the BioMAP Diversity Plus: BT Assay (AID 2284225; active = hit-call score of the fitted dose curve at least 0.9, where 1 is the maximum; inactive = score below 0.9;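 also: PBMC viability measured by Alamar Blue dye reduction fluorescence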). As to conditions: primary human B cells with PBMC. In outline: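 Viability by Alamar Blue reduction (6 h, ex/em 546/580 nm) after 90 h culture of SEB/TSST-1-activated PBMC (20 ng/mL each) given compound 1 h before activation. DMSO served as baseline for curve fitting.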

Read-out in assay [12]: Secreted IgG (sIgG), gene 3500
The experiment in a line: BSK_BT_sIgG: BioMAP Diversity Plus: BT Assay for Secreted IgG (sIgG) Biomarker Activity (AID 2284226; active = hit-call score of the fitted dose curve at least 0.9, where 1 is the maximum; inactive = score below 0.9). The settings on record: primary human B cells with PBMC. In outline:
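ELISA quantitation of secreted IgG from human B cells co-cultured with PBMC, sampled 24 h post-dosing. Values fitted relative to DMSO vehicle as baseline, positive fitting direction.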

Assay [13] can be described thus: BSK_BT_Bcell_Proliferation: Viability Assessment in the BioMAP Diversity Plus: BT Assay for B cell Proliferation (AID 2284227; active = hit-call score of the fitted dose curve at least 0.9, where 1 is the maximum; inactive = score below 0.9). As to conditions: primary human B cells with PBMC. In outline: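 Human B cell/PBMC co-culture; test chemical added; 72 h; TCA fix (10%), 0.1% SRB stain, A560 for total protein as a proliferation read-out; positive-direction fit vs DMSO baseline.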

Read-out in assay [14]: Collagen IV, COL4A1 (gene 1282)
The experiment in a line: BSK_MyoF_CollagenIV: BioMAP Diversity Plus: MyoF Assay for Collagen IV Biomarker Activity (AID 2284247; active = hit-call score of the fitted dose curve at least 0.9, where 1 is the maximum; inactive = score below 0.9). As to conditions: primary human lung fibroblasts. In a few lines: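 Collagen IV quantified by ELISA in human lung fibroblast cultures 24 h after chemical treatment, with DMSO as baseline. Parallel SRB staining (0.1% SRB after TCA fixation, 560 nm) flags overt cytotoxicity.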

Read-out in assay [15]: Matrix Metallopeptidase 1 (MMP1), MMP1 (gene 4312)
The experiment in a line: BSK_MyoF_MMP1: BioMAP Diversity Plus: MyoF Assay for Matrix Metallopeptidase 1 (MMP1) Biomarker Activity (AID 2284268; active = hit-call score of the fitted dose curve at least 0.9, where 1 is the maximum; inactive = score below 0.9). The settings on record: primary human lung fibroblasts. In outline:
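MMP1 measured by ELISA 24 h after dosing primary human lung fibroblasts; cytotoxicity checked in parallel cultures by sulforhodamine B total-protein staining read at 560 nm.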

Read-out in assay [16]: TIMP metallopeptidase inhibitor 1 (TIMP1), TIMP1 (gene 7076)
Kind of assay: BSK_MyoF_TIMP1: BioMAP Diversity Plus: MyoF Assay for TIMP metallopeptidase inhibitor 1 (TIMP1) Biomarker Activity (AID 2284269; active = hit-call score of the fitted dose curve at least 0.9, where 1 is the maximum; inactive = score below 0.9). The settings on record: primary human lung fibroblasts. In outline: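 ELISA read-out of TIMP-1 from primary human lung fibroblast cultures 24 h after compound dosing; gain of signal relative to DMSO vehicle baseline defines activity.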

The target in assay [17] is Estrogen-related receptor gamma (Homo sapiens) (UniProt P62508). The experiment in a line: ATG_ERRg_TRANS: Attagene TRANS-FACTORIAL HepG2 Assay for human Estrogen-Related Receptor gamma (ERRg) (AID 2282977).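 Also: hits increase reporter signal over DMSO so potencies reflect activators.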 As to conditions: HepG2 Attagene TRANS reporter, ERRg transactivation. In a few lines: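 Exogenous NR-Gal4 chimera activity measured as reporter transcript induction after 24 h in transiently transfected HepG2 cells. RNA reverse-transcribed, PCR-amplified, 6-FAM-labelled and resolved by capillary electrophoresis; increase over DMSO baseline.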
Estrogen-related receptor gamma (Homo sapiens), sequence (P62508 whole entry, looked up, the tested form may be a part): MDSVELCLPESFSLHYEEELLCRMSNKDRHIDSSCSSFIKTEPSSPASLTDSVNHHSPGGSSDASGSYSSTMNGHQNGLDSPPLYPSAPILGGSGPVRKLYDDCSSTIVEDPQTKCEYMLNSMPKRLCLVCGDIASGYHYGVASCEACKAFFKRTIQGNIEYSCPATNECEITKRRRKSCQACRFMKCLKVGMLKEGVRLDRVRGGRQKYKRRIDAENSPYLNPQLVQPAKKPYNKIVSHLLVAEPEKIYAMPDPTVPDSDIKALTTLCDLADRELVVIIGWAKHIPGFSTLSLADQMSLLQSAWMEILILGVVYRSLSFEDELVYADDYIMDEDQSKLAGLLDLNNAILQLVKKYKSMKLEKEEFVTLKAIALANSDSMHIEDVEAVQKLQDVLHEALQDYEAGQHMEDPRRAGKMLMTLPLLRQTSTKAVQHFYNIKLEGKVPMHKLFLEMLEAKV

The nature of assay [18]: ACEA_AR_antagonist_AUC_viability: ACEA Biosciences xCELLigence Real-Time Cell Analysis on Androgen Receptor Antagonism for Viability (AID 2283776).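 Also: 22Rv1 human prostate cancer cells growing on impedance electrode plates.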 In outline: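 Impedance read-out (RT-CES): area under growth curve at 80 h post-dose, loss of signal scored vs DMSO baseline. 22Rv1 cells; 8-pt 1:4 series, top 100 uM final, ≤0.5% DMSO; biological duplicate.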
Assay [19] in a line: CCTE_Harrill_HTTr_Apoptosis_MCF7: CCTE's 6-hour Apoptosis Assessment for the High-Throughput Transcriptomics (HTTr) Platform, in MCF-7 cells cultured in DMEM + 10% fetal bovine serum, Harrill Lab (AID 2284011; active = hit-call score of the fitted dose curve at least 0.9, where 1 is the maximum; inactive = score below 0.9). In outline:
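Cells are dosed with test chemicals at eight concentrations and imaged 6 hours later for caspase-3/7 activity using a green fluorogenic detection reagent. Activity is fitted in both directions against DMSO controls.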

Assay [20] is described as follows: CCTE_Harrill_HTTr_CellCount_MCF7: CCTE's Cell Proliferation Assessment for the High-Throughput Transcriptomics (HTTr) Platform, Harrill Lab (AID 2284012).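 Also: cells exposed to compound for six hours; intended direction is loss of nuclei count meaning fewer cells.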 In a few lines:
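Cell count from high-content imaging of Hoechst-labeled nuclei serves as viability/growth readout. Chemicals were applied to MCF-7 cells in eight concentrations for six hours, with fitting in both directions relative to DMSO.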

Values joined by “and” are separate entries in the source; they are usually repeats but may differ in a detail not shown here. Equal entries are not always repeated. Inconclusive results are not listed. Active and inactive are the calls of the source. The calls were made as follows, unless noted: active = hit-call score of the fitted dose curve at least 0.9, where 1 is the maximum; inconclusive = response in the unintended direction; inactive = score below 0.9.

Estrogen receptor beta (Homo sapiens), sequence (Q92731 whole entry, looked up, the tested form may be a part): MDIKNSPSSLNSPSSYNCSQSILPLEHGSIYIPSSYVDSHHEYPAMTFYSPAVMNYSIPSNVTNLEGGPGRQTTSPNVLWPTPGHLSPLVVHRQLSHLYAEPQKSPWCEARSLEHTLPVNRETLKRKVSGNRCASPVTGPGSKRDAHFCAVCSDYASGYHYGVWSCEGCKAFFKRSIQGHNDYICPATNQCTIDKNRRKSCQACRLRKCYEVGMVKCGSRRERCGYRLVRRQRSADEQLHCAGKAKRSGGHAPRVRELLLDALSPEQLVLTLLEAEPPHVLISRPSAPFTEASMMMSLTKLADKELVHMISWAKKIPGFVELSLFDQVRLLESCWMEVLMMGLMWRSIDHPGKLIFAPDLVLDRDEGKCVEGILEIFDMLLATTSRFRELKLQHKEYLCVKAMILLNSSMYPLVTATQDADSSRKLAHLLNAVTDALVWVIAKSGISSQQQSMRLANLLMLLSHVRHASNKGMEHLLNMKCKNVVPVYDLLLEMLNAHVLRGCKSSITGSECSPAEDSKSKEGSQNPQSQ
Peroxisome proliferator-activated receptor gamma (Homo sapiens), sequence (P37231 whole entry, looked up, the tested form may be a part): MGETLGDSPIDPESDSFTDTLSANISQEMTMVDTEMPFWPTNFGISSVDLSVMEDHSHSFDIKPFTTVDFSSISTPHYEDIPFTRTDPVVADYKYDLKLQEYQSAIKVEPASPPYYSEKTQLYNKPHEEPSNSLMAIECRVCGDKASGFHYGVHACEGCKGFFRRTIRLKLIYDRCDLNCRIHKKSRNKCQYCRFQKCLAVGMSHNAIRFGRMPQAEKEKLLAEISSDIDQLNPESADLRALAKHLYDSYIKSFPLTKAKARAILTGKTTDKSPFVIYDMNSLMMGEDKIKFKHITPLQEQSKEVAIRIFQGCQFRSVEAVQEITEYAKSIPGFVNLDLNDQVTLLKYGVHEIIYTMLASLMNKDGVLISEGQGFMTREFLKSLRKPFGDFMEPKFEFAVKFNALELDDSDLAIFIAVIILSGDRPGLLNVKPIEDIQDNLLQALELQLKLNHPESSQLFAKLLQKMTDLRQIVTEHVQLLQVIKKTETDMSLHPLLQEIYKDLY
Estrogen receptor (Homo sapiens), sequence (P03372 whole entry, looked up, the tested form may be a part): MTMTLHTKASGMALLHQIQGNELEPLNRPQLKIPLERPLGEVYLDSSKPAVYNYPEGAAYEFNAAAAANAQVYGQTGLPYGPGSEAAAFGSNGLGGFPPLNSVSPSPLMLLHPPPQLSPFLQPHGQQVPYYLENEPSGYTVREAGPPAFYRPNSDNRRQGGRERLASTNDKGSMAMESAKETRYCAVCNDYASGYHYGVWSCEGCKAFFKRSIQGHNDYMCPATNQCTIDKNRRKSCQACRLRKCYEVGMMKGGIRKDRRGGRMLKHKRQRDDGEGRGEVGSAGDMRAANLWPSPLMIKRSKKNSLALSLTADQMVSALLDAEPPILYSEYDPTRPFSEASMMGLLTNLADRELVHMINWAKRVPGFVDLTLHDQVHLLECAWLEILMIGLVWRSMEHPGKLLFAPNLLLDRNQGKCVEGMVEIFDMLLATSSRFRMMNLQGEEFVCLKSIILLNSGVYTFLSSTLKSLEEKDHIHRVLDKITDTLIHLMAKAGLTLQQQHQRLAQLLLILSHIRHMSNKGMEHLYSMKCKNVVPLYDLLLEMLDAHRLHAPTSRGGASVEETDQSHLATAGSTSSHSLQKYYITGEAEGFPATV

For `C=C(Cl)CCl`, the compound was called inactive in [1].

Consider `CCCCOP(=O)(O)OCCCC`, for which the result in assay [1] was inactive.

For `C=CCN(CC=C)C(=O)C(Cl)Cl`, the result in assay [2], in assay [3], in [4], in assay [5], in [6] and in [7] was inactive. Moreover, the compound was classed as inactive in assay [8], in [9], in [10], in assay [11], in assay [12] and in assay [13]. The outcome in assay [14], in assay [15] and in assay [16] was inactive.

With `CCOP(=O)(OCC)OCC`, the compound was classed as inactive in [17], in assay [6], in assay [7], in assay [9] and in assay [10].

On to `CCCCCCCCCCCCCCCC[N+](C)(C)C`, for which the result in assay [6], in [7] and in assay [9] was inactive. The AC50 in assay [10] is 5.58 µM (active); in assay [18], 6.1 µM (active).

For the compound `CCCOC(=O)c1ccccc1C(=O)OCCC`, the AC50 in [1] was 33.7 µM (active); in [12] it was 20 µM (active). Also, the result in [2], in assay [3], in assay [4], in assay [5], in assay [11] and in assay [13] was inactive. Besides, the outcome in assay [14], in assay [15] and in assay [16] was inactive.

For the compound `CC(=O)c1cc2c(cc1C)C(C)(C)C(C)CC2(C)C` (centres undefined), the results for the AC50 in [6] and in assay [7] were 5.28 µM (active) and 12.5 µM (active), respectively. The outcome in [8], in assay [9], in assay [10], in assay [18], in [19] and in assay [20] was inactive.

As for `O=C(O)c1cc[c]([Hg][Cl])cc1`, in assay [1], the call was inactive.

On to `N#CCCCCC#N`, for which the result in assay [2], in [3], in assay [4], in assay [5], in assay [9] and in [18] was inactive. Also, the outcome in assay [20] was inactive.

Turning to `Oc1ccc(C2(c3ccc(O)cc3)c3ccccc3-c3ccccc32)cc1`, the call in [1] was inactive. For the same compound, the AC50 in assay [3] is 33.9 µM (active) and 35.7 µM (active).

In the case of `Cl/C=C\CCl`, the result in [19] and in assay [20] was inactive.

On to `O=[N+]([O-])c1ccc(Cl)cc1`, for which the result in assay [2], in assay [3], in assay [4], in assay [5], in assay [6] and in [7] was inactive. Further, the outcome in assay [8] and in assay [10] was inactive.

As for `[N-]=[N+]=CC(=O)OC[C@H](N)C(=O)O`, the result in assay [19] and in [20] was inactive.

In the case of `Nc1ccccc1`, the compound was classed as inactive in assay [8], in assay [9], in assay [10], in [18], in assay [19] and in assay [20].
